Pol kappa inh: DNA polymerase kappa (human) inhibition. Potency, µM (titrated, usually from 107 µM), hits mostly inhibitors. purified Pol kappa, fluorescent DNA synthesis assay, 10 min. Q9UBT6. 0.53% of 400,000 active. AID 588579
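50 nM final substrate added after 15 min RT preincubation of 10 nM Pol kappa with compound; fluorescence read at 0 and 10 min.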
POLB inh: blocks human DNA polymerase beta activity. Pol beta primer extension/strand displacement, fluorescence kinetic. Potency, µM (top dose mostly 114 µM), hits mostly inhibitors. 1.3% of 340,000 active. AID 485314
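Enzyme-only controls used 10 nM Pol beta; buffer lacking enzyme served as negative control. Compound preincubated 15 min, then 50 nM substrate added; 0 and 10 min reads at room temperature.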
WRN inhibitor: inhibitors of human WRN helicase; Q14191; WRN helicase unwinding, fluorescent forked duplex, kinetic; Potency, µM (titrated, usually from 114 µM), usual class: inhibitors; 0.46% of 360,000 active; AID 651768; note: nearly all actives have a fitted effect of over 55% in size
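Enzyme (20 nM final) and test compound sit together 15 min at room temperature before substrate addition. Substrate is a single-forked duplex oligonucleotide (100 nM) labelled with fluorophore and quencher, with 2 mM ATP; helicase unwinding raises red fluorescence, read kinetically.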
POLH inh: DNA polymerase eta (human) inhibition. recombinant Pol eta, fluorescent DNA replication assay. Potency, µM (highest dose often 114 µM), usual class: inhibitors. Q9Y253. 1.2% of 390,000 active
Target sequence (Q9Y253 whole entry, looked up): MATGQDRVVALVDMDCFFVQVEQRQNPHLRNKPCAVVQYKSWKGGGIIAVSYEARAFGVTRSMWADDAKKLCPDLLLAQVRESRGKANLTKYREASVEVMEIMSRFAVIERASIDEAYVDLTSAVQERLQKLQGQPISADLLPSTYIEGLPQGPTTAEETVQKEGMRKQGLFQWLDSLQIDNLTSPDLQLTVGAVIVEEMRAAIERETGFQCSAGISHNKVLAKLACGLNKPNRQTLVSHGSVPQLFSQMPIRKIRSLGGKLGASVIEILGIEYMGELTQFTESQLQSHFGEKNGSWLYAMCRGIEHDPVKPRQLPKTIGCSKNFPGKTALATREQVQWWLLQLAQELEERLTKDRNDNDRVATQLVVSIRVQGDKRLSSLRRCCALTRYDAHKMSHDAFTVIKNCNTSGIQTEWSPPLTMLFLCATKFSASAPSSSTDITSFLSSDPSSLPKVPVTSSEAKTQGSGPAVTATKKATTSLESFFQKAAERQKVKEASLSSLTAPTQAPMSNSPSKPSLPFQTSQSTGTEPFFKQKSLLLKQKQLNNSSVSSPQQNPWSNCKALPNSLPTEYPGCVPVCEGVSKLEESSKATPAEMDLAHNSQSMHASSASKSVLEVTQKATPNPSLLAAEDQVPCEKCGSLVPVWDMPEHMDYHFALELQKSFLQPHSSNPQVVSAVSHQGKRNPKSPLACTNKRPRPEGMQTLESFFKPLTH
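Pol eta at 10 nM preincubated with compounds 15 min at room temperature; reaction started with fluorescent substrate (50 nM final) and read kinetically at 0 and 10 min.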
POLI inh: DNA polymerase iota (human) inhibition | Q9UNA4 | Pol iota fluorescent replication assay, 10 min | Potency, µM (top dose mostly 115 µM), usual class: inhibitors | 1% of 390,000 active | AID 588590
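Fluorescent replication assay read twice, at 0 min and 10 min after adding 50 nM (final) substrate. Enzyme (10 nM) and compounds were first incubated 15 min at room temperature; enzyme-free buffer wells were negative controls.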
Of the large screens only hits and unclear results are named; the others gave an inactive call. Compounds with a hit are over-represented: about 2.3% of the library has one in this group of screens. Calls come from the whole dose curve; as a rule, active = well fitted curve in the direction sought with a large enough effect; inconclusive = small, poorly fitted or top-dose-only effect, or another doubt; inactive = no such curve, though single readings can be large; an effect the other way counts as inactive or inconclusive.

CS(=O)(=O)c1cc([N+](=O)[O-])c(Sc2nc3ccccc3[nH]2)c([N+](=O)[O-])c1	WRN inhibitor 56µM, POLI inh inconclusive
COc1cc2c(cc1OC)C1O[C@](c3ccsc3)(C2)Oc2cc(-c3ccccc3)oc(=O)c21	POLB inh 13µM (no result: Pol kappa inh, WRN inhibitor, POLH inh, POLI inh)
Cc1cnc(NC(=O)C2COc3ccccc3O2)s1 (stereo unspecified)	Pol kappa inh inconclusive, POLB inh 50µM, POLH inh inconclusive, POLI inh inconclusive
COc1cccc(CNC(=O)CSc2nnc3c(n2)[nH]c2ccc(OC)cc23)c1	none
CCOC(=O)c1c(SCC(=O)Nc2nc3ccc(C)cc3s2)nc(=O)[nH]c1C	POLB inh inconclusive, POLI inh 89µM (no result: WRN inhibitor)
O=C(CCCCCNC(=O)c1ccccc1)N/N=C/c1ccccc1O	none
O=C(CSc1oc(-c2ccco2)nc1S(=O)(=O)c1ccc(Cl)cc1)NCC1CCCO1 (stereo unspecified)	POLH inh 79.4µM, POLI inh inconclusive
Cc1c(Cn2cnc3c(cnn3C(C)(C)C)c2=O)cccc1C(F)(F)F	none (no result: POLB inh, WRN inhibitor, POLH inh)
NC(=O)CC[C@@H]1NC(=O)[C@H](CO)NC(=O)c2cc([N+](=O)[O-])cc(I)c2NCCCC[C@@H](C(N)=O)NC(=O)[C@H](Cc2ccc(O)cc2)NC1=O	POLI inh inconclusive
C#CCOCCOCCOCCNc1nc(N2CCN(C(=O)[C@H]([C@@H](C)CC)n3cc([C@@H](N)CC(C)C)nn3)CC2)nc(N2CCN(C(=O)[C@H](Cc3cc4ccccc4[nH]3)n3cc([C@@H](N)Cc4ccc(O)cc4)nn3)CC2)n1	POLI inh inconclusive
C/C(=N\NC(=O)c1cc2ccccc2cc1O)c1ccc(C)o1	POLB inh 79µM, POLI inh inconclusive
COc1ccc(C2Nc3ccccc3C(=O)N2c2ccc(F)cc2)cc1COc1ccc(NC(C)=O)cc1 (stereo unspecified)	none (no result: POLB inh, WRN inhibitor, POLH inh)
C#CCOCCOCCOCCNc1nc(N2CCN(C(=O)CCCCCCCCCCNC(=O)Cn3cc(C[C@@H](C)O)nn3)CC2)nc(N2CCN(C(=O)CCCCCCCCCCNC(=O)[C@@H]([C@H](C)CC)n3cc(CCCCCN)nn3)CC2)n1	WRN inhibitor inconclusive, POLH inh 89µM, POLI inh inconclusive (no result: POLB inh)
O=P(O)(O)O[C@@H]1[C@H](O)[C@H](O)[C@@H](OP(=O)(O)O)[C@H](OP(=O)(O)O)[C@H]1O	none (no result: POLB inh, WRN inhibitor, POLH inh, POLI inh)
COc1ccccc1C(=O)Nc1ccnn1C1CCN(Cc2cnc(N(C)C)s2)CC1	POLB inh 89µM
O=C(/C=C/c1ccco1)N(Cc1ccccc1F)C1CCS(=O)(=O)C1 (stereo unspecified)	POLB inh inconclusive, POLH inh inconclusive, POLI inh 50.1µM
COc1ccc2c(=O)c3c(=O)n(-c4ccc(C)cc4)c(-c4ccccc4)nc3oc2c1	none (no result: Pol kappa inh, WRN inhibitor, POLH inh, POLI inh)
O=C(CCCCCNC(=O)c1ccccc1)N/N=C/c1ccco1	POLB inh 16µM, POLI inh inconclusive
CNC(=O)Oc1ccc2c(c1)C1(C)CCN(C)C1N2C (stereo unspecified)	none (no result: POLB inh, WRN inhibitor, POLH inh, POLI inh)
COC(=O)CCC(=O)OC1(C)C(=O)C2=CN(Cc3ccc4c(c3)OCO4)C(c3ccc(OC)cc3)=CC2=C(Br)C1=O (stereo unspecified)	POLI inh inconclusive (no result: POLB inh)
O=C(COc1ccccc1/C=C1\SC(=O)NC1=O)Nc1ccc(F)cc1	POLB inh inconclusive, POLH inh 70.8µM
Nc1ccc(/C=C/c2ccc(N)cc2S(=O)(=O)O)c(S(=O)(=O)O)c1	Pol kappa inh 3.2µM (no result: POLB inh, WRN inhibitor, POLH inh, POLI inh)
CCCC[C@H]1CCCO[C@@](C(=O)NCCN2CCOCC2)(C(F)(F)F)C1	none (no result: POLB inh, WRN inhibitor, POLH inh)
CC(C)(C)OC(=O)NS(=O)(=O)NCc1ccco1	none (no result: POLB inh, WRN inhibitor, POLH inh)
CCOc1ccc(-n2c(C)cc(C(=O)CCl)c2C)cc1	POLH inh inconclusive
Cc1ccc(CSc2nnc(SCC(=O)N/N=C/C=C/c3ccco3)s2)cc1	Pol kappa inh inconclusive, POLB inh 22µM, POLH inh inconclusive, POLI inh inconclusive
Cc1cc(C)n(C(CC(=O)N2CCc3ccccc3C2)C(=O)O)n1 (stereo unspecified)	Pol kappa inh inconclusive, POLB inh inconclusive, POLI inh 79.4µM
Cn1cnc([N+](=O)[O-])c1SCC(=O)NN	Pol kappa inh inconclusive, POLI inh 79µM
CCc1ccc(NS(=O)(=O)c2cc(OC)ccc2OC)cc1	none

High-throughput results: PubChem BioAssay, National Center for Advancing Translational Sciences (NCATS)
